GC-B act: human GC-B receptor activators, primary screen, HEK293 GC-B cells, cGMP TR-FRET, EC30 CNP; Atrial natriuretic peptide receptor 2 (Homo sapiens), P20594; 0% at EC30 CNP, 100% saturating CNP; activation, % at 10 µM; 370,000 compounds, 0.11% hits;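 active means activation at 10 µM reaching about 35% in either raw or pattern-adjusted values, limit read from the data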
NOD2 RIPK2 PPI: NOD2-RIPK2 binding disruptors in cells, primary screen, fluorescence, CHO cells, BLA complementation | 360,000 compounds, 0.38% hits | CCF4 ratio | inhibition, % at 4.98 µM; in the data active means inhibition above about 21%;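 further: 0% = vehicle only and 100% = reference blocker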
Neddylation inh: inhibitors of cullin neddylation, primary screen, biochemical, TR-FRET, uHTS, NAE and Ubc12; NEDD8-conjugating enzyme Ubc12 (Homo sapiens) + NEDD8-activating enzyme E1 regulatory …; inhibition, % at 25 µM; 360,000 compounds, 0.58% hits; AID 651699, 2012; in the data active means inhibition above about 36%
TLR4-MyD88 BLA: inhibitors of TLR4-MyD88 association in cells, primary screen, cell-based, HeLa CL3-4, BLA complementation, FRET ratio | Toll-like receptor 4 (Homo sapiens) + Myeloid differentiation primary response protein … | AID 861, 2007 | inhibition, % at 8.4 µM | HeLa CL3-4 TLR4/MyD88 BLA complementation | 200,000 compounds, 0.18% hits; in the data active means inhibition above about 25%;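 further: 0% = vehicle and 100% = reference inhibitor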
TLR9-MyD88 block: inhibitors of TLR9-MyD88 association in cells, primary screen, cell-based, CHO, BLA complementation, fluorescence; CCF4 FRET ratio; inhibition, % at 4.98 µM; 340,000 compounds, 0.21% hits;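 active means inhibition above the mean over all tested compounds plus 3 SD, cut at about 21% in these data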;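 further: 0% = DMSO only wells and 100% = clavulanate BLA inhibitor control wells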
GC-A act: GC-A stimulated cGMP production enhancers – HEK293 GC-A cells, cGMP TR-FRET, EC30 ANP, primary screen. activation, % at 10 µM. AID 1671463, 2021. 0% at EC30 ANP, 100% saturating ANP. 370,000 compounds, 0.14% hits; in the data active means activation above about 40%
Neddyl conf: blockade of NEDD8 conjugation to cullin – biochemical, TR-FRET, single concentration, confirmation; shares compounds with Neddylation inh; TR-FRET cullin neddylation biochemical assay; AID 652217, 2013; calls only at 25 µM; 1,800 compounds, 13% hits; in the data active means inhibition above about 40%;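 further: neddylation substrate is the cullin 1 ring ligase complex with SKP2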
Active calls of the source: *; i = inactive; . = not tested or not shown; + = active, no number. This is a sample that favours compounds with a hit; in the whole collection about 1.2% have one here.

SMILES	GC-B act	NOD2 RIPK2 PPI	Neddylation inh	TLR4-MyD88 BLA	TLR9-MyD88 block	GC-A act	Neddyl conf
CCCNC(=O)c1sc2c(c1C(=O)Nc1ccccn1)CCCC2	-5.1	3.6	43.8*	0.8	3.3	-5.0	i
Cc1ccc2nc(-c3ccc(NC(=O)COCC(=O)O)cc3)sc2c1	3.2	-8.4	44.6*	.	5.3	8.2	+
COc1ccccc1CCn1cnc2c3cc(C)ccc3n(C)c2c1=O	-8.7	4.5	43.1*	-11.2	5.9	-6.8	.
CSc1ccc(/C=N/NC(=O)c2ccc(C)c(C)c2)cc1	-1.9	-8.1	17.2	-0.1	-1.8	-2.3	.
CC1(C)CC(=O)C2=C(C1)c1c(ccc3ccccc13)NC2c1ccc(Br)o1 (configuration not stated)	-27.1	6.7	42.6*	-0.7	6.4	-34.4	i
COc1ccc(/C=c2\s/c(=C(/C#N)C(=O)NCc3ccco3)n(-c3ccccc3)c2=O)cc1	-3.0	-9.9	47.2*	-4.1	-1.2	-0.9	i
CCCCC(=O)Nc1cc(-c2nc3ncccc3o2)ccc1C	-5.6	-7.2	22.1	-5.9	-2.6	0.8	.
C=CCOC(=O)C1=C(C)N=c2sc(=C3C(=O)N(CC(=O)O)c4ccccc43)c(=O)n2C1c1ccc(OC)cc1 (configuration not stated)	9.2	.	.	.	.	-6.5	.
CCc1c(C)c(C#N)c2nc3ccccc3n2c1NCCOC	5.3	-5.3	40.7*	.	-10.8	-1.5	.
COc1ccc(-c2cc(NCc3ccccn3)n3ncnc3n2)cc1	4.7	-5.2	37.4*	2.0	-1.1	0.4	i
COC(=O)c1cc(-c2ccc(C)o2)nc2ccccc12	5.8	-6.6	-9.4	10.2	-11.2	8.5	.
CCc1ccc2[nH]c3nc(C)cc(C)c3c(=O)c2c1	36.5*	-7.9	-98.3	-28.0	3.5	40.7*	.
N=c1n(Cc2ccccc2)c2ccccc2n1CC(O)c1ccco1 (configuration not stated)	-11.4	-5.8	38.5*	3.0	-7.8	-13.2	i
N#Cc1ccc(-c2nc3ccc(Br)cn3c2Cc2ccccc2)cc1	35.3*	2.5	i	.	-2.1	29.4	.
CCc1cc(=O)oc2cc(OCc3nn[nH]n3)ccc12	.	-5.5	40.5*	-4.8	0.7	.	i
O=C(NN=C/C=C/c1ccco1)c1cc(-c2ccc(Cl)cc2)n[nH]1	-16.9	.	.	.	.	5.7	.
CN(C)S(=O)(=O)c1ccc2nc(COCc3nc4ccc(S(=O)(=O)N(C)C)cc4[nH]3)[nH]c2c1	-3.4	.	.	.	.	-0.4	.
O=c1c(-c2cccnc2)nc2ccccc2n1C(c1ccccn1)c1nc2ccccc2[nH]1 (configuration not stated)	4.1	-1.4	47.1*	.	.	-9.1	i
COc1ccc(-c2nnc(SCC(=O)N/N=C\C=C/c3ccco3)n2-c2ccc(C)cc2)cc1	-1.1	.	.	.	.	-10.3	.
COc1ccccc1NC(=O)Nc1nc(C(N)CC(C)C)cs1 (configuration not stated)	1.2	3.0	-4.9	.	.	3.4	.
O=C(N/N=C/c1sc(N2CCOCC2)nc1-c1ccccc1)c1ccccc1Cl	-2.6	-6.3	.	0.8	8.2	0.8	.
COC(=O)[C@]12C[C@H](CC(=O)NCCCCc3ccccc3)C(=O)N(CCc3ccc(OC)c(OC)c3)C1=C[C@H](COCc1ccccc1)O[C@@H]2C	2.8	.	.	.	.	-1.8	.
COc1ccccc1-c1c(-c2ccc(OCC(=O)NN)cc2O)n[nH]c1C(F)(F)F	-1.2	-15.6	5.0	-10.2	0.4	2.7	.
COc1ccc(S(=O)(=O)Nc2c(NC3CCCCC3)c3ccccc3oc2=O)cc1OC	-2.4	-14.0	40.9*	.	4.7	-0.5	i
COc1ccc(-c2cc(C(=O)NN=Cc3ccc(C)s3)[nH]n2)cc1	-1.0	.	.	.	.	-6.2	.
SMILES	GC-B act	NOD2 RIPK2 PPI	Neddylation inh	TLR4-MyD88 BLA	TLR9-MyD88 block	GC-A act	Neddyl conf
CCN(CC)c1ccc(/C=C(\C#N)C(=O)c2ccc(Br)cc2)cc1	4.9	-1.8	-5.1	-5.6	6.0	2.5	.
C=CCn1c(CSc2ccccc2[N+](=O)[O-])n[nH]c1=S	-8.1	-11.5	-18.2	.	-3.5	-13.8	.
Cc1ccc(-c2cc(C(F)(F)F)n3nc(C(=O)NCCCn4ccnc4)cc3n2)cc1C	15.1	4.3	44.1*	3.8	1.3	17.6	.
CCCCNC(=O)c1cn(CC)c2cc(N3CCN(C)CC3)c(F)cc2c1=O	-1.0	5.3	.	.	.	4.8	.
CCOC(=O)c1[nH]c(C)c(C(=O)NC2CCCC2)c1C	56.5*	-2.0	0.6	5.1	-2.4	2.6	.
CSc1ccccc1NC(=S)N/N=C/c1cccn1Cc1ccc(F)cc1	-2.0	-5.5	46.6*	5.6	-14.0	0.4	i
CCN(CC)CCOC(=O)c1ccc(N/C=C(/C#N)c2nc(-c3ccc(OC)cc3)cs2)cc1	0.4	0.6	61.6*	.	0.6	5.0	i
CCOC(=O)C(C)Sc1nc(-c2ccco2)cc(C(F)(F)F)c1C#N (configuration not stated)	-2.9	-0.2	40.7*	-2.3	-13.5	-7.2	.
Cc1ccc2cc3cc(C(=O)NCCN4CCOCC4)oc3nc2c1	3.4	3.0	64.7*	0.9	4.9	1.9	+
CCN(CC)c1ccc(/C=N/NC(=O)CC(C)C)cc1	1.8	1.7	54.2*	-11.7	-5.4	-2.5	+
COc1cc2oc(=O)cc(CN3CCCCC3)c2cc1Cl	0.0	0.0	40.7*	.	.	4.3	i
O=C(N=C1N(CC2CC2)CC2(C=C3CCCCC3n3c(=O)n(-c4ccccc4)c(=O)n32)N1C(=O)OCc1ccccc1)c1ccccc1 (configuration not stated)	-11.7	.	.	.	.	-15.1	.
CN(C)c1ccc(/C=N/NC(=O)CNC(=O)c2ccco2)cc1	-3.6	6.8	40.8*	-7.5	12.6	-6.8	+
CC(NC(=O)c1ccc2nc(Cc3cccc(Cl)c3)oc2c1)c1ccncn1 (configuration not stated)	0.5	4.8	-3.2	.	9.6	4.0	.
Nc1ccccc1C(=O)NCc1ccco1	-0.9	-9.7	.	.	-1.5	6.4	.

Screens from PubChem BioAssay.
